From PubChem BioAssay AID1159580 (chemical genetic matrix, 2015)
Several values for one entry are separate records, joined by “and”; a condition that tells them apart may be missing. Identical values can stand only once. The whole screen tested about 5,500 compounds, of which about 2,000 (36%) were called active. Inconclusive results (about 18%) are left out. No stated cut-off is given here; in the data, active means normalized growth mostly below about 0.91 (no sharp cut-off); inconclusive means no clear call, values can overlap the other calls; inactive means mostly above about 0.92. This is one part of the list.

Experiment: chemical genetic growth profiling, strain panel (AID 1159580);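 further: tested at 20 µM; growth read once vehicle control cultures reached saturation at 30 °C; 1 = growth at the plate median or of vehicle wells; lower values mean less growth of the strain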
Conditions: growth OD

Measured: normalized growth

C1CCc2nnnn2CC1
inactive: S. cerevisiae deletion strains, locus YJR075W, strain HOC1, hits give low values 1.03 and 1.01 | S. cerevisiae deletion strains, locus YKL009W, strain mrt4, hits give low values 1.03 | S. cerevisiae deletion strains, locus YKL068W, hits give low values 1.02 | S. cerevisiae deletion strains, locus YKL085W, strain MDH1 (second series), hits give low values 1 | S. cerevisiae deletion strains, locus YKL085W, strain MDH1, hits give low values 1 | S. cerevisiae deletion strains, locus YKL160W, strain elf1, hits give low values 1.01 | S. cerevisiae deletion strains, locus YKL190W, strain CNB1, hits give low values 1 | S. cerevisiae deletion strains, locus YKR001C, strain vps1, hits give low values 1.02 | S. cerevisiae deletion strains, locus YKR026C, strain gcn3, hits give low values 1.01 | S. cerevisiae deletion strains, locus YKR091W, strain srl3, hits give low values 1 | S. cerevisiae deletion strains, locus YLL001W, strain dnm1, hits give low values 1 | S. cerevisiae deletion strains, locus YLL026W, hits give low values 1 | S. cerevisiae deletion strains, locus YLL041C, strain sdh2, hits give low values 1 | S. cerevisiae deletion strains, locus YLR027C, strain aat2, hits give low values 1 | S. cerevisiae deletion strains, locus YLR039C, strain RIC1, hits give low values 1.03 | S. cerevisiae deletion strains, locus YLR058C, strain SHM2, hits give low values 1.02 | S. cerevisiae deletion strains, locus YLR102C, strain apc9, hits give low values 1 | S. cerevisiae deletion strains, locus YLR113W, strain HOG1, hits give low values 0.985 | S. cerevisiae deletion strains, locus YLR221C, strain rsa3, hits give low values 1.01 | S. cerevisiae deletion strains, locus YLR258W, strain gsy2, hits give low values 1.01 | S. cerevisiae deletion strains, locus YLR262C, strain YPT6 (second series), hits give low values 1.02 | S. cerevisiae deletion strains, locus YLR262C, strain YPT6, hits give low values 1.04 | S. cerevisiae deletion strains, locus YLR268W, strain sec22, hits give low values 1.05 | S. cerevisiae deletion strains, locus YLR320W, strain mms22, hits give low values 1.01 | S. cerevisiae deletion strains, locus YLR330W, strain CHS5, hits give low values 1 | S. cerevisiae deletion strains, locus YLR342W, strain FKS1 (second series), hits give low values 1.01 | S. cerevisiae deletion strains, locus YLR342W, strain FKS1, hits give low values 1.01 | S. cerevisiae deletion strains, locus YLR357W, strain rsc2, hits give low values 0.983 | S. cerevisiae deletion strains, locus YLR370C, strain arc18, hits give low values 1.01 | S. cerevisiae deletion strains, locus YLR371W, strain rom2, hits give low values 1.02 | S. cerevisiae deletion strains, locus YLR384C, strain iki3, hits give low values 0.999 | S. cerevisiae deletion strains, locus YLR418C, strain cdc73, hits give low values 1.02 | S. cerevisiae deletion strains, locus YML016C, strain PPZ1, hits give low values 1.01 | S. cerevisiae deletion strains, locus YML032C, strain rad52, hits give low values 1.03 | S. cerevisiae deletion strains, locus YML120C, strain ndi1, hits give low values 0.998 | S. cerevisiae deletion strains, locus YML124C, strain tub3, hits give low values 1.01 | S. cerevisiae deletion strains, locus YMR058W, strain fet3, hits give low values 1.01 | S. cerevisiae deletion strains, locus YMR078C, strain ctf18, hits give low values 1.02 | S. cerevisiae deletion strains, locus YMR125W, strain sto1, hits give low values 1.01 | S. cerevisiae deletion strains, locus YMR129W, hits give low values 1.01 | S. cerevisiae deletion strains, locus YMR205C, strain PFK2, hits give low values 1.03 | S. cerevisiae deletion strains, locus YMR223W, strain ubp8, hits give low values 0.987 | S. cerevisiae deletion strains, locus YMR231W, strain pep5, hits give low values 1 | S. cerevisiae deletion strains, locus YMR263W, strain SAP30, hits give low values 1.03 | S. cerevisiae deletion strains, locus YMR307W, strain GAS1, hits give low values 1.01 | S. cerevisiae deletion strains, locus YNL067W, strain RPL9B, hits give low values 1.03 | S. cerevisiae deletion strains, locus YNL071W, strain lat1, hits give low values 0.999 | S. cerevisiae deletion strains, locus YNL128W, strain TEP1, hits give low values 1.02 | S. cerevisiae deletion strains, locus YNL153C, strain GIM3, hits give low values 1.02 and 1.14 | S. cerevisiae deletion strains, locus YNL175C, strain NOP13, hits give low values 1.01 | S. cerevisiae deletion strains, locus YNL183C, strain NPR1, hits give low values 0.918 | S. cerevisiae deletion strains, locus YNL197C, strain WHI3, hits give low values 1.01 | S. cerevisiae deletion strains, locus YNL209W, strain ssb2, hits give low values 1.01 | S. cerevisiae deletion strains, locus YNL224C, strain SQS1, hits give low values 1.02 | S. cerevisiae deletion strains, locus YNL233W, strain BNI4, hits give low values 0.982 | S. cerevisiae deletion strains, locus YNL248C, strain rpa49, hits give low values 0.994 | S. cerevisiae deletion strains, locus YNL250W, strain rad50, hits give low values 1 | S. cerevisiae deletion strains, locus YNL271C, strain bni1, hits give low values 1.02 | S. cerevisiae deletion strains, locus YNL298W, strain CLA4, hits give low values 1.01 | S. cerevisiae deletion strains, locus YNL307C, strain MCK1, hits give low values 1.01 | S. cerevisiae deletion strains, locus YNL322C, strain KRE1 (second series), hits give low values 1.01 | S. cerevisiae deletion strains, locus YNL322C, strain KRE1, hits give low values 1.01 and 1 | S. cerevisiae deletion strains, locus YNR049C, strain mso1, hits give low values 1.01 | S. cerevisiae deletion strains, locus YNR052C, strain pop2, hits give low values 1 | S. cerevisiae deletion strains, locus YOL006C, strain TOP1, hits give low values 1.08 | S. cerevisiae deletion strains, locus YOL012C, strain htz1 0.99 | S. cerevisiae deletion strains, locus YOL147C, strain pex11, hits give low values 1.01 | S. cerevisiae deletion strains, locus YOR001W, strain rrp6, hits give low values 1 | S. cerevisiae deletion strains, locus YOR061W, strain CKA2, hits give low values 1.01 | S. cerevisiae deletion strains, locus YOR069W, strain VPS5, hits give low values 1.02 | S. cerevisiae deletion strains, locus YOR070C, strain gyp1, hits give low values 0.999 | S. cerevisiae deletion strains, locus YOR080W, strain dia2, hits give low values 1 | S. cerevisiae deletion strains, locus YOR083W, strain WHI5 (second series), hits give low values 1.02 | S. cerevisiae deletion strains, locus YOR083W, strain WHI5, hits give low values 1.02 | S. cerevisiae deletion strains, locus YOR106W, strain vam3, hits give low values 1.01 | S. cerevisiae deletion strains, locus YOR136W, strain idh2, hits give low values 0.992 | S. cerevisiae deletion strains, locus YOR144C, strain elg1, hits give low values 1.01 | S. cerevisiae deletion strains, locus YOR184W, strain ser1, hits give low values 1.03 | S. cerevisiae deletion strains, locus YOR231W, strain MKK1, hits give low values 0.982 | S. cerevisiae deletion strains, locus YOR265W, strain rbl2, hits give low values 1.02 | S. cerevisiae deletion strains, locus YOR270C, strain vph1, hits give low values 1.04 | S. cerevisiae deletion strains, locus YOR290C, strain snf2, hits give low values 1.01 | S. cerevisiae deletion strains, locus YOR316C, strain cot1, hits give low values 1.01 | S. cerevisiae deletion strains, locus YPL051W, strain arl3, hits give low values 1.01 | S. cerevisiae deletion strains, locus YPL055C, strain LGE1, hits give low values 0.977 | S. cerevisiae deletion strains, locus YPL078C, strain atp4, hits give low values 1.01 | S. cerevisiae deletion strains, locus YPL106C, strain sse1, hits give low values 1 | S. cerevisiae deletion strains, locus YPL240C, strain hsp82, hits give low values 1.02 | S. cerevisiae deletion strains, locus YPL241C, strain CIN2, hits give low values 1 | S. cerevisiae deletion strains, locus YPL256C, strain CLN2, hits give low values 0.976 | S. cerevisiae deletion strains, locus YPR119W, strain clb2, hits give low values 1 | S. cerevisiae deletion strains, locus YPR141C, strain kar3, hits give low values 1 | S. cerevisiae deletion strains, locus YPR163C, strain tif3, hits give low values 1.02 | S. cerevisiae deletion strains, locus YPR167C, strain met16, hits give low values 1.01 | S. cerevisiae deletion strains, strain wtn01, hits give low values 1.02 | S. cerevisiae strains, strain wild type, hits give low values 1.01
